Data as given in PubChem BioAssay (NCI).
The panel holds about 83,000 compounds, 20% with a hit somewhere; the sample as a whole holds those more often.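 For each line, cells grew in 96-well plates with the test compound present at a single concentration for 48 hours.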 Activity calls are given as the source filed them. How the source made its calls: active means growth percent below 10; inactive means the rest.

How the values were obtained:
Experiment in all cases: NCI-60 one-dose screen, 48 h (100 = growth as untreated, 0 = no growth, -100 = all killed)
Conditions in all cases: 10 µM unless noted
NCI-H23 lung = test system: NCI-H23 lung
NCI-H226 lung = test system: NCI-H226 lung
NCI-H322M lung = test system: NCI-H322M lung
HOP-62 NSCLC = test system: HOP-62 NSCLC
NCI-H460 lung = test system: NCI-H460 lung
HOP-92 NSCLC = test system: HOP-92 NSCLC
NCI-H522 lung = test system: NCI-H522 lung
A549/ATCC NSCLC = test system: A549/ATCC NSCLC
786-0 renal = test system: 786-0 renal
COLO 205 colon = test system: COLO 205 colon
DU-145 prostate = test system: DU-145 prostate
K-562 leukemia = test system: K-562 leukemia
MALME-3M melanoma = test system: MALME-3M melanoma
MDA-MB-231 breast = test system: MDA-MB-231 breast
RXF 393 renal = test system: RXF 393 renal
SF-268 CNS = test system: SF-268 CNS
SF-295 CNS = test system: SF-295 CNS
SF-539 CNS = test system: SF-539 CNS
UACC-257 melanoma = test system: UACC-257 melanoma
M14 melanoma = test system: M14 melanoma

Measured: growth

COc1c(B(O)O)cc(C)cc1-c1nc2ccc3[nH]ncc3c2c2c1CCCC2
active: RXF 393 renal -2.67%
inactive: NCI-H23 lung 70.9% | NCI-H226 lung 73.7% | NCI-H322M lung 106% | HOP-62 NSCLC 43% | NCI-H460 lung 31.4% | HOP-92 NSCLC 53.8% | NCI-H522 lung 37.3% | A549/ATCC NSCLC 52.7% | 786-0 renal 48.3% | COLO 205 colon 19.6% | DU-145 prostate 72.6% | K-562 leukemia 24.1% | MALME-3M melanoma 91.6% | MDA-MB-231 breast 23.4% | SF-268 CNS 50% | SF-295 CNS 53.1% | SF-539 CNS 12.5% | UACC-257 melanoma 102% | M14 melanoma 97.4%

O=C1CN(CCN2CC(=O)N(Cc3ccccc3)C(=O)C2)CC(=O)N1Cc1ccccc1
inactive: NCI-H23 lung 97.7% | NCI-H226 lung 107% | NCI-H322M lung 104% | HOP-62 NSCLC 91.2% | NCI-H460 lung 100% | HOP-92 NSCLC 85% | NCI-H522 lung 98.8% | A549/ATCC NSCLC 102% | 786-0 renal 110% | COLO 205 colon 109% | DU-145 prostate 117% | K-562 leukemia 107% | MALME-3M melanoma 103% | MDA-MB-231 breast 102% | RXF 393 renal 108% | SF-268 CNS 103% | SF-295 CNS 109% | SF-539 CNS 115% | UACC-257 melanoma 98.4% | M14 melanoma 109%

O=C(Nc1ccc(Br)cc1F)c1cc(Br)ccc1O
inactive: HOP-62 NSCLC 13% | COLO 205 colon 85.6% | DU-145 prostate 20.9% | K-562 leukemia 10.3% | SF-268 CNS 14.5%
active: NCI-H23 lung 0.13% | NCI-H226 lung -1.23% | NCI-H322M lung -4.81% | NCI-H460 lung 3.37% | HOP-92 NSCLC -14.6% | NCI-H522 lung -7.77% | A549/ATCC NSCLC 8.21% | 786-0 renal 7.72% | MALME-3M melanoma -26.4% | MDA-MB-231 breast -38.1% | RXF 393 renal -8.01% | SF-295 CNS -59.7% | SF-539 CNS 9.41% | UACC-257 melanoma -17.2% | M14 melanoma 8.04%

COc1ccc(-c2cnc3ccccc3n2)cc1
inactive: NCI-H23 lung 93.2% | NCI-H226 lung 82.7% | NCI-H322M lung 95.2% | HOP-62 NSCLC 87.9% | NCI-H460 lung 101% | HOP-92 NSCLC 86.9% | NCI-H522 lung 80.2% | A549/ATCC NSCLC 94.6% | 786-0 renal 95.4% | COLO 205 colon 104% | DU-145 prostate 106% | K-562 leukemia 97.5% | MALME-3M melanoma 103% | MDA-MB-231 breast 92.7% | RXF 393 renal 108% | SF-268 CNS 94.6% | SF-295 CNS 98.8% | SF-539 CNS 90.6% | UACC-257 melanoma 104% | M14 melanoma 100%

NCCCNc1nc2ccccc2c2c(=O)c3cc(F)cc(F)c3sc12
inactive: NCI-H23 lung 84% | NCI-H226 lung 92.5% | NCI-H322M lung 84.5% | HOP-62 NSCLC 78.9% | HOP-92 NSCLC 36% | NCI-H522 lung 92.7% | A549/ATCC NSCLC 78.1% | COLO 205 colon 63.6% | DU-145 prostate 73.4% | MALME-3M melanoma 73.6% | MDA-MB-231 breast 18.2% | RXF 393 renal 63.6% | SF-268 CNS 81.7% | SF-295 CNS 105% | UACC-257 melanoma 100%
active: NCI-H460 lung -75.1% | 786-0 renal -88.8% | K-562 leukemia -42.9% | SF-539 CNS -92.3% | M14 melanoma -85.2%

COc1ccc(/C=C(\C#N)n2nnc3c(F)cccc32)cc1
active: NCI-H460 lung 2.99% | COLO 205 colon -6.97% | DU-145 prostate 2.45% | RXF 393 renal -21.3% | SF-295 CNS 5.51% | SF-539 CNS -27.4% | M14 melanoma -16.2%
inactive: NCI-H23 lung 18% | NCI-H226 lung 45% | NCI-H322M lung 37.9% | HOP-62 NSCLC 28.7% | HOP-92 NSCLC 21.4% | NCI-H522 lung 11.6% | A549/ATCC NSCLC 35.6% | 786-0 renal 15.9% | K-562 leukemia 12.1% | MALME-3M melanoma 36.8% | MDA-MB-231 breast 21% | SF-268 CNS 39.7% | UACC-257 melanoma 62.6%

CCN(CC)CCNc1nc2ccccc2c2c(=O)c3cc(Cl)ccc3sc12
inactive: NCI-H23 lung 79.7% | NCI-H226 lung 91.7% | NCI-H322M lung 87.5% | HOP-62 NSCLC 76.7% | HOP-92 NSCLC 28.6% | NCI-H522 lung 63.9% | A549/ATCC NSCLC 52.3% | 786-0 renal 74.5% | COLO 205 colon 64.2% | DU-145 prostate 43% | MALME-3M melanoma 88.4% | RXF 393 renal 79.1% | SF-268 CNS 62.1% | SF-295 CNS 29.2% | SF-539 CNS 67.2% | UACC-257 melanoma 93.2% | M14 melanoma 31%
active: NCI-H460 lung 8.93% | K-562 leukemia -25.5% | MDA-MB-231 breast -2.23%

O=C1COCCN1c1ccc(NCc2cn(C(=O)c3ccc(Cl)cc3)c3ccccc23)cc1
inactive: NCI-H23 lung 54.5% | NCI-H322M lung 95.1% | HOP-62 NSCLC 60.2% | NCI-H460 lung 14.9% | HOP-92 NSCLC 58.2% | NCI-H522 lung 65.6% | A549/ATCC NSCLC 46.9% | 786-0 renal 65.8% | COLO 205 colon 29.3% | DU-145 prostate 84.2% | K-562 leukemia 28.3% | MALME-3M melanoma 78.1% | MDA-MB-231 breast 118% | SF-268 CNS 98% | SF-295 CNS 47.2% | SF-539 CNS 93.4% | UACC-257 melanoma 33.6% | M14 melanoma 74.1%
active: NCI-H226 lung -61.1% | RXF 393 renal 8.91%

O=C(/C=C/c1ccc([N+](=O)[O-])o1)NNC(=O)c1cc2ccccc2cc1O
inactive: NCI-H322M lung 23.3% | HOP-62 NSCLC 27.5% | A549/ATCC NSCLC 32.4% | DU-145 prostate 11.7% | MDA-MB-231 breast 21% | SF-295 CNS 54.8%
active: NCI-H23 lung 6.76% | NCI-H226 lung 0.682% | NCI-H460 lung 9.04% | HOP-92 NSCLC 4.15% | NCI-H522 lung -79.5% | 786-0 renal -23.8% | COLO 205 colon -7.38% | K-562 leukemia 3.48% | MALME-3M melanoma -36.3% | RXF 393 renal -20.8% | SF-268 CNS -3.99% | SF-539 CNS -22.6% | UACC-257 melanoma -16.5% | M14 melanoma -93.3%

C[C@]12CC[C@@H]3c4cc(OC(F)F)c(OS(N)(=O)=O)cc4CC[C@H]3[C@@H]1CC[C@@H]2OS(N)(=O)=O
inactive: NCI-H23 lung 36.2% | NCI-H226 lung 93.2% | NCI-H322M lung 65.7% | HOP-62 NSCLC 44.4% | NCI-H460 lung 15.1% | HOP-92 NSCLC 57.3% | NCI-H522 lung 45.7% | A549/ATCC NSCLC 43.5% | 786-0 renal 67.5% | COLO 205 colon 116% | DU-145 prostate 42.1% | K-562 leukemia 16.8% | MALME-3M melanoma 41% | MDA-MB-231 breast 54% | RXF 393 renal 42.1% | SF-268 CNS 49.7% | SF-295 CNS 27.3% | SF-539 CNS 26% | UACC-257 melanoma 62.2% | M14 melanoma 31.1%

O=c1[nH][n+](-c2ccc(Br)cc2)no1
inactive: NCI-H23 lung 88.8% | NCI-H226 lung 72.5% | NCI-H322M lung 72.2% | HOP-62 NSCLC 75.5% | NCI-H460 lung 28.3% | HOP-92 NSCLC 84.1% | NCI-H522 lung 49.3% | A549/ATCC NSCLC 48.1% | 786-0 renal 59% | COLO 205 colon 56.2% | DU-145 prostate 57.9% | K-562 leukemia 10.9% | MALME-3M melanoma 60.3% | MDA-MB-231 breast 68.7% | RXF 393 renal 105% | SF-268 CNS 32.8% | SF-295 CNS 21.3% | UACC-257 melanoma 55% | M14 melanoma 74%
active: SF-539 CNS 7.06%

COc1cccc(Cc2nn3cc(-c4ccccc4)nc3s2)c1
inactive: NCI-H23 lung 97.4% | NCI-H226 lung 110% | NCI-H322M lung 91.8% | HOP-62 NSCLC 95.2% | NCI-H460 lung 105% | HOP-92 NSCLC 84.8% | NCI-H522 lung 70.3% | A549/ATCC NSCLC 94.4% | 786-0 renal 52% | COLO 205 colon 106% | DU-145 prostate 94.4% | K-562 leukemia 27.7% | MALME-3M melanoma 96.2% | MDA-MB-231 breast 78.9% | RXF 393 renal 117% | SF-268 CNS 89.2% | SF-295 CNS 103% | SF-539 CNS 102% | UACC-257 melanoma 89.7% | M14 melanoma 84.1%

COc1ccc(CN2c3ccccc3Sc3ccccc32)c(F)c1
active: NCI-H522 lung -12% | K-562 leukemia 8.99% | RXF 393 renal 0.721% | SF-295 CNS 7.51% | SF-539 CNS -3.66%
inactive: NCI-H23 lung 50.5% | NCI-H226 lung 56.1% | NCI-H322M lung 44.7% | HOP-62 NSCLC 26.6% | NCI-H460 lung 11% | HOP-92 NSCLC 33.2% | A549/ATCC NSCLC 34.1% | 786-0 renal 42.2% | COLO 205 colon 11.7% | DU-145 prostate 20.5% | MALME-3M melanoma 57% | MDA-MB-231 breast 60.4% | SF-268 CNS 52.3% | UACC-257 melanoma 52.3% | M14 melanoma 11.2%

COc1cc(Nc2nc(NCCN)nc3cc[nH]c(=O)c23)cc(OC)c1
inactive: NCI-H23 lung 65.1% | NCI-H226 lung 93.7% | NCI-H322M lung 83% | HOP-62 NSCLC 97.8% | NCI-H460 lung 96.9% | HOP-92 NSCLC 59.5% | NCI-H522 lung 72.9% | A549/ATCC NSCLC 90.5% | 786-0 renal 86.9% | COLO 205 colon 55.3% | DU-145 prostate 65% | K-562 leukemia 75.8% | MALME-3M melanoma 46.9% | MDA-MB-231 breast 75.7% | RXF 393 renal 58.7% | SF-268 CNS 77.3% | SF-295 CNS 102% | SF-539 CNS 76.3% | UACC-257 melanoma 72.5% | M14 melanoma 49.7%

CCOC(=O)c1c2c(n(-c3ccc(C#N)cc3)c1-c1ccccc1)C=CCC2
inactive: NCI-H23 lung 89.3% | NCI-H226 lung 96.5% | NCI-H322M lung 91.6% | HOP-62 NSCLC 83.3% | NCI-H460 lung 98.9% | HOP-92 NSCLC 98.4% | NCI-H522 lung 72.1% | A549/ATCC NSCLC 91.1% | 786-0 renal 101% | COLO 205 colon 87.2% | DU-145 prostate 102% | K-562 leukemia 70.7% | MALME-3M melanoma 103% | MDA-MB-231 breast 91.6% | RXF 393 renal 109% | SF-268 CNS 96.8% | SF-295 CNS 86.2% | SF-539 CNS 114% | UACC-257 melanoma 102% | M14 melanoma 93.5%
